The source made the active and inactive calls. Unless noted, the rule behind the calls is not given here.
Experiments:
[1] = compound effects on lung adenocarcinoma cell viability – A549, calcein-AM fluorescence, 48 h, basal, profiling panel (AID 1162); conditions: higher = more signal; note: test concentration not given here
[2] = compound effects on differentiated 3T3-L1 adipocyte viability – cell-based, 3T3-L1 adipocytes, calcein-AM fluorescence, 48 h, basal, profiling panel (AID 1163); conditions: 3T3-L1 adipocytes viability, higher = more signal; note: test concentration not given here
[3] = compound effects on hepatocellular carcinoma cell viability – HepG2, calcein-AM fluorescence, 48 h, basal, profiling panel (AID 1164); conditions: higher = more signal; note: test concentration not given here
[4] = compound effects on multiple myeloma cell viability – MM1S, calcein-AM fluorescence, 48 h, basal, profiling panel (AID 1165); conditions: higher = more signal; note: test concentration not given here
[5] = calcein-AM signal in unstimulated myeloma cells – cell-based, calcein-AM fluorescence, 48 h, PK04 Diversity Set, profiling panel (AID 1166); conditions: RPMI8226 myeloma viability, higher = more signal;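 note: cells grown under basal conditions without added stimulus; test concentration not given here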
[6] = JC-1 mitochondrial signal, unstimulated HepG2 cells – cell-based, JC-1 fluorescence, 24 h, 100 nL compound, profiling panel (AID 1167); conditions: HepG2 mitochondrial potential, higher = more signal; note: test concentration not given here
[7] = JC-1 mitochondrial signal, unstimulated adipocytes – cell-based, JC-1 fluorescence, 3T3-L1 adipocytes, 24 h, 100 nL compound, profiling panel (AID 1168); conditions: JC-1 mitochondrial fluorescence, higher = more signal, called active from +8 up or from −8 down; note: test concentration not given here
[8] = JC-1 mitochondrial signal, unstimulated myeloma cells – cell-based, JC-1 fluorescence, RPMI8226, 24 h, 100 nL compound, profiling panel (AID 1169); conditions: JC-1 mitochondrial potential fluorescence, higher = more signal; note: test concentration not given here
[9] = JC-1 mitochondrial signal, unstimulated MM1S myeloma – cell-based, JC-1 fluorescence, 24 h, 100 nL compound, profiling panel (AID 1170); conditions: MM1S mitochondrial potential, higher = more signal; note: test concentration not given here
[10] = resazurin metabolic signal in A549 cells – cell-based, resazurin fluorescence, 24 h, PK04 Diversity Set, profiling panel (AID 1171); conditions: A549 viability, higher = more signal, called active from +8 up or from −8 down; note: test concentration not given here
[11] = resazurin metabolic signal in HepG2 cells – cell-based, resazurin fluorescence, 24 h, PK04 Diversity Set, profiling panel (AID 1172); conditions: HepG2 viability, higher = more signal; note: test concentration not given here
[12] = budding yeast growth changes without added modifier – OD600, strain BY4716, 24 h, basal condition, primary screen (AID 1173); conditions: S. cerevisiae BY4716 growth, OD600, 24 h; higher = more signal, called active from +8 up or from −8 down
[13] = viability profiling in MM1S myeloma cells – cell-based, resazurin fluorescence, basal, 24 h, PK04 Diversity Set, profiling panel (AID 1174); conditions: higher = more signal, called active from +8 up or from −8 down; note: test concentration not given here
[14] = molecular target: Dihydroorotate dehydrogenase (quinone), mitochondrial (Plasmodium falciparum (isolate 3D7)) (UniProt Q08210); experiment: inhibition of P. falciparum DHODH – biochemical, C-terminal His tag, absorbance 600 nm, primary screen (AID 1175); conditions: PfDHODH enzyme, DCIP absorbance 600 nm; higher = more signal, called active from +8 up or from −8 down;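 note: recombinant parasite enzyme with a five histidine tag at its C terminus; test concentration not given here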
[15] = inhibition of PAO1 biofilm formation – strain PAO1, LB-PBS medium, absorbance 600 nm, primary screen (AID 1176); note: test concentration not given here; conditions: P. aeruginosa PAO1 growth/biofilm, A600, 12 h; higher = more signal
[16] = growth modulation of vineyard yeast isolate – strain RM11-1a, OD600, basal, 24 h, primary screen (AID 1177);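 note: cultures grown under basal conditions with no added stressor; test concentration not given here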; conditions: S. cerevisiae RM11-1a growth, OD600, 24 h; higher = more signal, called active from +8 up or from −8 down
[17] = growth of efflux-deficient E. coli DRC39 – strain DRC39, OD650, 24 h, E. coli filamentation inducers, primary screen (AID 1178);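 note: growth measured as culture turbidity by optical density at 650 nm; test concentration not given here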; conditions: E. coli DRC39 acrAB, higher = more signal, called active from +8 up or from −8 down
[18] = growth of efflux-deficient E. coli DRC39 – strain DRC39, OD650, 48 h, E. coli filamentation inducers, primary screen (AID 1179);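 note: screen aims at cell division blockers that make cells filament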; conditions: E. coli DRC39 delta-acrAB growth, higher = more signal, called active from +8 up or from −8 down
[19] = viability profiling in RPMI8226 myeloma cells – cell-based, resazurin fluorescence, basal, 24 h, PK04 Diversity Set, profiling panel (AID 1180); conditions: higher = more signal;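 note: RPMI8826 multiple myeloma cell line at 5000 cells per well; test concentration not given here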
[20] = molecular target: E3 ubiquitin-protein ligase XIAP (Homo sapiens) (UniProt P98170); experiment: small molecules binding XIAP protein – biophysical, small-molecule microarray, fluorescence 635 nm, primary screen (AID 1181); conditions: higher = more signal;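 note: score merges 667 nm emission and signal to noise over triplicate slides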
Chain of E3 ubiquitin-protein ligase XIAP (Homo sapiens) (P98170 whole entry, looked up): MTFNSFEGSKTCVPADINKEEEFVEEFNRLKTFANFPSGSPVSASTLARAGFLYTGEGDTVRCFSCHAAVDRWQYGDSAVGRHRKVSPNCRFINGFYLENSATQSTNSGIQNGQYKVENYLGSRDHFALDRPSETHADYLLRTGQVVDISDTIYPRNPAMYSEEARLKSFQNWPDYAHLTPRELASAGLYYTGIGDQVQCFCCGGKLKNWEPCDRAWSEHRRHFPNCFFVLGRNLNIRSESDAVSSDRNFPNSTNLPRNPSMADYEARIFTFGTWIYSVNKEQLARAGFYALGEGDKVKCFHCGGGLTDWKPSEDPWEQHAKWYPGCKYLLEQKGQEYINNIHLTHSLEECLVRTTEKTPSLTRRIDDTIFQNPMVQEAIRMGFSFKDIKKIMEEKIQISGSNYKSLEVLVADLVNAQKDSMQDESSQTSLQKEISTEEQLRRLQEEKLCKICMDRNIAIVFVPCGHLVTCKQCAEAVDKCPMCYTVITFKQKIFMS

Chain of Dihydroorotate dehydrogenase (quinone), mitochondrial (Plasmodium falciparum (isolate 3D7)) (Q08210 whole entry, looked up): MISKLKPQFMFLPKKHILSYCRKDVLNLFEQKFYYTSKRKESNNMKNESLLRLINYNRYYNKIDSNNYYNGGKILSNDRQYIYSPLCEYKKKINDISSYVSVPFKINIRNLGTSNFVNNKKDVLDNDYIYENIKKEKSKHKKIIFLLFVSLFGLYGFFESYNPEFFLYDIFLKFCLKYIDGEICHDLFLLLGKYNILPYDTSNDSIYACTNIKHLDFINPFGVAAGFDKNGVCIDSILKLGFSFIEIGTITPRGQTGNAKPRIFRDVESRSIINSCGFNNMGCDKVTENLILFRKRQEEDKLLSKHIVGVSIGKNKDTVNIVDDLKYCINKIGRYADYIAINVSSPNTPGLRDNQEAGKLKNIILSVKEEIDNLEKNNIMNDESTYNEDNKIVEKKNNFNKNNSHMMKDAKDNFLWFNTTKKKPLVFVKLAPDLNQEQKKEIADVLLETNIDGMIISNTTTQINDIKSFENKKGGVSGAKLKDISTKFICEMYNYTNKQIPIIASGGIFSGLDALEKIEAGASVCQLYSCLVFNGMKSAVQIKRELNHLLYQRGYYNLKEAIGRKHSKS

| SMILES | z-score [1] | z-score [2] | z-score [3] | z-score [4] | z-score [5] | z-score [6] | z-score [7] | z-score [8] | z-score [9] | z-score [10] | z-score [11] | z-score [12] | z-score [13] | composite z-score [14] | z-score [15] | z-score [16] | z-score [17] | z-score [18] | z-score [19] | composite z-score [20] |
| --- | --- | --- | --- | --- | --- | --- | --- | --- | --- | --- | --- | --- | --- | --- | --- | --- | --- | --- | --- | --- |
| CCOC(=O)C[C@H]1[C@H](OC(=O)c2cc3ccccc3oc2=O)[C@@H](NC(=O)CC(C)C)c2cc(OCCCO)ccc2N1C(=O)Cc1ccc(OC)cc1 | 0.746 | 0.967 | 0.535 | 0.12 | 0.28 | 0.433 | -0.119 (inactive) | 0.421 | 0.328 | -0.546 (inactive) | -0.74 | -0.628 (inactive) | -0.233 (inactive) | -0.144 (inactive) | -0.423 (inactive) | -0.746 (inactive) | -0.715 (inactive) | -1.18 (inactive) | -0.72 | -0.284 |
| COc1ccc([Si](C)(C)[C@@H]2[C@@H](CC(=O)N3Cc4ccccc4C[C@H]3CO)O[C@]3(C(=O)N(Cc4cccc(N5CCOC5=O)c4)c4ccccc43)[C@H]2C)cc1 | -1.43 | 1.69 | -0.443 | -2.51 | -3.32 | -0.0282 | 0.192 (inactive) | -1.16 | -1.01 | -2.45 (inactive) | -1.02 | -0.238 (inactive) | -2.17 (inactive) | 0.314 (inactive) | 0.79 (inactive) | 1.64 (inactive) | -0.742 (inactive) | -0.655 (inactive) | -2.05 | -0.13 |
| Cc1ccc(S[C@]2(C(=O)NC3CC3)CC(=O)N(C(C)C)[C@@H]2c2ccc(CO)cc2I)cc1 | 1.22 | 1.07 | -0.722 | -2.31 | -2.82 | 2.11 | -0.578 (inactive) | -0.114 | -2.21 | 0.954 (inactive) | 0.0662 | -3.47 (inactive) | -2.29 (inactive) | -0.632 (inactive) | -0.227 (inactive) | -2.02 (inactive) | 0.741 (inactive) | 0.617 (inactive) | -2.37 | -0.02 |
| COC(=O)[C@H](Cc1ccccc1)N1CC2=CCCC=C[C@@H]2[C@H]1[C@H](O)Cc1ccccc1 | -0.183 | -0.635 | 0.244 | -3.12 | -1.41 | -0.866 | -0.116 (inactive) | -1.16 | -0.746 | 0.705 (inactive) | 0.272 | -1.7 (inactive) | 0.612 (inactive) | -0.313 (inactive) | -0.565 (inactive) | -0.77 (inactive) | -0.337 (inactive) | -0.27 (inactive) | 0.0722 | 0.104 |
| COC(=O)[C@@]1(Cc2ccc(OC)cc2)[C@H]2c3cc(C(=O)N4CCCC4)n(Cc4c(CO)[nH]cc(C)c4=O)c3C[C@H]2CN1C(=O)c1ccccc1 | -0.37 | 0.454 | 0.375 | -0.206 | 0.501 | 2.94 | 0.926 (inactive) | 0.166 | -1.19 | 0.582 (inactive) | 0.229 | 0.684 (inactive) | 0.421 (inactive) | -1.21 (inactive) | 0.548 (inactive) | 0.124 (inactive) | 0.153 (inactive) | 1.17 (inactive) | 0.572 | 0.477 |
| COc1ccc(C(O)C2C=CC3C(=O)N(c4ccccc4)C(=O)C3N2Nc2ccc([N+](=O)[O-])cc2)c2ccccc12 (stereo not given) | -0.826 | -1.07 | -0.39 | -0.517 | -0.54 | -2.27 | -1.08 (inactive) | -0.344 | -1.32 | 0.604 (inactive) | 0.248 | 0.0244 (inactive) | -0.121 (inactive) | 0.767 (inactive) | 2.53 (inactive) | 0.0842 (inactive) | -0.901 (inactive) | -0.219 (inactive) | -0.322 | 0.312 |
| CN1C(=O)C2C=CC(C(O)c3ccc(-c4ccccc4)s3)N(NC(=O)OC(C)(C)C)C2C1=O (stereo not given) | -0.823 | -1.6 | -0.68 | 0.244 | -0.906 | -1.73 | -0.339 (inactive) | -0.0635 | 0.856 | 0.117 (inactive) | -0.807 | 0.537 (inactive) | -0.629 (inactive) | 0.63 (inactive) | 1.08 (inactive) | 0.432 (inactive) | 0.28 (inactive) | -0.0168 (inactive) | -0.694 | -0.162 |
| C=CCN1C(=O)[C@]2(O[C@H](CCn3cc([C@H](O)c4ccccc4)nn3)[C@@H]([Si](C)(C)c3ccc(OC)cc3)[C@@H]2C)c2cc(NC(=O)c3ccc(OC)cc3)ccc21 | 0.268 | 0.37 | -1.87 | -2.74 | -4.38 | 3.48 | 0.517 (inactive) | -1.17 | -1.39 | -2.43 (inactive) | -1.66 | -0.971 (inactive) | -3.65 (inactive) | 0.717 (inactive) | 1.59 (inactive) | 1.11 (inactive) | 0.517 (inactive) | 0.418 (inactive) | -3.68 | -0.02 |
| COc1ccc([Si](C)(C)[C@H]2[C@H](CC(=O)N3Cc4ccccc4C[C@H]3CO)O[C@@]3(C(=O)N(C)c4ccccc43)[C@@H]2C)cc1 | -0.962 | 1.43 | -1.42 | -2.67 | -4.05 | -0.592 | -0.0846 (inactive) | -1.1 | -0.748 | -0.299 (inactive) | -0.894 | -3.38 (inactive) | -1.97 (inactive) | -1.45 (inactive) | -0.695 (inactive) | 0.0745 (inactive) | -1.44 (inactive) | -1.38 (inactive) | -2.06 | 0.119 |

Reference: PubChem BioAssay
